# Test results published in the supplement of paper PMC13380429.
# Tested on: Vero E6 infected with SARS-CoV-2
# Experiment: morphology score (similarity to uninfected cells); higher = more like uninfected cells
# Conditions: 24 h
row,Compound,morphology score
1,CC(C)=CCC[C@](C)(O[C@@H]1O[C@H](CO)[C@@H](O)[C@H](O)[C@H]1O)[C@H]1CC[C@]2(C)[C@@H]1[C@H](O)C[C@@H]1[C@@]3(C)CC[C@H](O)C(C)(C)[C@@H]3CC[C@]12C [ginsenoside-C-K] (10 µM),0.0257
2,CC1(CN)Cc2ccccc2C1 (10 µM),0.0351
3,COc1ccc(C2=N[C@@H](c3ccc(Cl)cc3)[C@@H](c3ccc(Cl)cc3)N2C(=O)N2CCNC(=O)C2)c(OC(C)C)c1 [nutlin-3] (0.833333 µM),0.101
4,Nc1nc(OCc2ccccc2)c2nc[nH]c2n1 [O6-benzylguanine] (10 µM),0.112
5,COc1cc2c(NC3CCN(C4CCCCC4)CC3)nc(N3CCCN(C(C)C)CC3)nc2cc1OCCCN1CCCCC1 (10 µM),0.458
6,OC[C@H]1NC[C@@H](O)[C@@H](O)[C@@H]1O [1-deoxymannojirimycin] (10 µM),-0.0915
7,NC[C@H]1O[C@H](O[C@H]2[C@H](O)[C@@H](O[C@H]3O[C@H](CO)[C@@H](O)[C@H](N)[C@H]3O)[C@H](N)C[C@@H]2N)[C@H](O)[C@@H](O)[C@@H]1O [kanamycin] (10 µM),0.227
8,CCCCNc1cc(C(=O)O)cc(S(N)(=O)=O)c1Oc1ccccc1 [bumetanide] (10 µM),0.0462
9,N#C/C(=C\c1ccc(O)c(O)c1)C(N)=O [tyrphostin-AG-99] (10 µM),0.0858
10,CNC1CCCN(c2c(F)cc3c(=O)c(C(=O)O)cn(C4CC4)c3c2OC)C1 (stereo unspecified) [balofloxacin] (10 µM),-0.103
11,CCOc1ccc(NC(C)=O)cc1 [phenacetin] (10 µM),-0.129
12,COc1ccccc1Oc1c(NS(=O)(=O)c2ccc(C(C)(C)C)cc2)nc(-c2ncccn2)nc1OCCO [bosentan] (10 µM),0.0268
13,Cc1cc(N2CCCCC2)nc2ccccc12 (10 µM),0.282
14,CCN(CCO)CCCOc1ccc2c(Nc3cc(CC(=O)Nc4cccc(F)c4)[nH]n3)ncnc2c1 [barasertib-HQPA] (10 µM),0.0875
15,Cc1cc2cc3c(C)cc(=O)oc3c(C)c2o1 [trioxsalen] (10 µM),0.133
16,CC1=C(C(=O)Nc2cc3cn[nH]c3cc2F)C(c2ccc(C(F)(F)F)cc2)CC(=O)N1 (stereo unspecified) (10 µM),0.426

row,Compound,morphology score
1,NC(=O)c1ncn([C@@H]2O[C@H](CO)[C@@H](O)[C@H]2O)c1N [acadesine] (10 µM),0.00261
2,CC(C)Nc1nc2cc(Cl)c(Cl)cc2n1[C@H]1O[C@@H](CO)[C@H](O)[C@@H]1O [maribavir] (10 µM),-0.0681
3,CCOc1cc2ncc(C#N)c(Nc3ccc(OCc4ccccn4)c(Cl)c3)c2cc1NC(=O)/C=C/CN(C)C [neratinib] (10 µM),-0.265
4,CN(C(=O)/C=C/c1ccoc1)[C@@H]1CC[C@@]2(O)[C@H]3Cc4ccc(O)c5c4[C@@]2(CCN3CC2CC2)[C@H]1O5 [nalfurafine] (10 µM),-0.0681
5,CCCCCCCC/C=C\CCCCCCCC(=O)NCCO [oleoylethanolamide] (10 µM),0.0636
6,Cc1ccc(/C=C2\CNC/C(=C\c3ccc(C)cc3)C2=O)cc1 (0.833333 µM),0.168
7,CCCS(=O)(=O)Nc1ccc(F)c(C(=O)c2c[nH]c3ncc(Cl)cc23)c1F (10 µM),-0.0271
8,CCN(CCCCOC(=O)c1ccc(OC)c(OC)c1)C(C)Cc1ccc(OC)cc1 (stereo unspecified) [mebeverine] (10 µM),0.178
9,N#Cc1cccc(C(=O)Nc2cc(-c3ccccc3)nn2-c2ccccc2)c1 (10 µM),-0.166
10,C[C@@H]1C[C@H]2[C@@H]3C[C@H](F)C4=CC(=O)C=C[C@]4(C)[C@@]3(F)[C@@H](O)C[C@]2(C)[C@@]1(O)C(=O)COC(=O)C(C)(C)C [flumethasone-pivalate] (10 µM),0.324
11,COCCOC(=O)C1=C(C)NC(C)=C(C(=O)OC/C=C/c2ccccc2)C1c1cccc([N+](=O)[O-])c1 (stereo unspecified) [cilnidipine] (10 µM),0.171
12,CCc1cc2c(cc1CC)CC(NC[C@H](O)c1ccc(O)c3[nH]c(=O)ccc13)C2 [indacaterol] (10 µM),0.0532
13,O=S1(=O)N[C@H]2CCCN2c2ccccc21 (10 µM),0.0127
14,O=P(O)(NCCCl)NCCCl [palifosfamide] (10 µM),-0.0297
15,O=c1[nH]c2ccc(Cl)cc2c(N[C@@H]2CN3CCC2CC3)c1-c1nc2ccccc2[nH]1 (10 µM),-0.162
